Data on 26 molecules can be found in PubChem BioAssay.

Assay [1] concerns Aerobactin synthetase IucA (Klebsiella pneumoniae). The assay is described as follows: inhibition of K. pneumoniae IucA enzyme – biochemical, Tocris library, absorbance (AID 1345561; call rule not given here;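 note: 100% = enzyme without compound and 0% = no enzyme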). Particulars: purified IucA enzyme assay, absorbance (OD) read-out; stronger effect = lower value;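 tested at 8 µM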.
The nature of assay [2]: viability loss with induced miR-34 in A549 – imaging, A549 dox-inducible miR-34, nuclei and caspase counts, primary screen (AID 1347080). Particulars: A549 miR-34 inducible, Hoechst nuclei count, 48 h.
Assay [3] can be described thus: galactose survival enhancers in mitochondrial complex I cybrids – cell-based, galactose medium, ATP luminescence, primary screen (AID 1645843;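 active = z-score of at least 1.8 in each of two replicates, scored against plate mean and spread of sample wells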;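 note: positive z means more ATP and so rescue of galactose-driven cybrid death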). Conditions: complex I mutant cybrid cells, 72 h, stronger effect = higher value.
The mark [4] stands for this setting: stronger effect = lower value, cell number ratio, induced over uninduced.
The mark [5] stands for this setting: measured here: relative caspase fold change +Dox/-Dox.
Where [6] appears, read: measured here: total cells with miR-34 induction, stronger effect = lower value.
The mark [7] stands for this setting: measured here: total cells without miR-34 induction.

Calls of active or inactive are those of the source.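 Rule for the calls, unless noted: active = compounds whose cell count with miR-34 switched on is under 0.7 times the count with it off; inactive = the rest.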

As usually defined, the remaining activity is the signal under treatment as a percentage of the control signal.

With `COC(=O)c1ccccc1NC(=O)c1ccc(F)cc1`, in assay [1], the remaining activity is 99.3% (inactive). Further, the figures for the fold change in assay [2] (setting [4]) and in assay [2] (setting [5]) were 0.965 (inactive) and 0.872, respectively. Also, the cell count in assay [2] (setting [6]) amounted to 7260; in assay [2] (setting [7]), 7520. Moreover, in assay [3], the z-score is 0.635 (inactive).

`COC(=O)c1sccc1S(=O)(=O)Nc1ccc(Nc2ccccc2)cc1OC`: the remaining activity in assay [1] is 87.9% (inactive). Further, the fold change in assay [2] (setting [4]) was 0.862 (inactive); in assay [2] (setting [5]), 1.31. In addition, the figures for the cell count in assay [2] (setting [6]) and in assay [2] (setting [7]) were 6450 and 7480, respectively. Further, the z-score in assay [3] was -0.495 (inactive).

In the case of `C[C@@H]1CC2C3CCC4=CC(=O)C=CC4(C)C3(F)[C@@H](O)CC2(C)C1(O)C(=O)CO` (stereo partly specified), the remaining activity in assay [1] was 110% (inactive). Further, the figures for the fold change in assay [2] (setting [4]) and in assay [2] (setting [5]) were 0.804 (inactive) and 0.753, respectively. The cell count was 7230 in assay [2] (setting [6]) and 8990 in assay [2] (setting [7]). In addition, the z-score in assay [3] is 0.725 (inactive).

For `Nc1nc(-c2ccc(Cl)c(Cl)c2)c(-c2ccncc2)s1`, the remaining activity in assay [1] was 110% (inactive). Moreover, the fold change is 0.959 (inactive) in assay [2] (setting [4]) and 1.23 in assay [2] (setting [5]). The results for the cell count in assay [2] (setting [6]) and in assay [2] (setting [7]) were 8510 and 8870, respectively. Also, in assay [3], the z-score is 1.59 (inactive).

As to `COc1cc([C@@H]2c3cc4c(cc3C(OC3OC5COC(C)OC5C(O)C3O)C3COC(=O)[C@@H]32)OCO4)cc(OC)c1O` (stereo partly specified), the remaining activity in assay [1] was 116% (inactive). Besides, the fold change is 1.07 (inactive) in assay [2] (setting [4]) and 0.575 in assay [2] (setting [5]). In addition, the cell count in assay [2] (setting [6]) is 4900; in assay [2] (setting [7]), 4590. Also, in assay [3], the z-score was -0.765 (inactive).

`C=C1C(=O)O[C@@H]2/C=C(\C)CC/C=C(\C)CC[C@@H]12`: the remaining activity in assay [1] is 118% (inactive). The results for the fold change in assay [2] (setting [4]) and in assay [2] (setting [5]) were 1.04 (inactive) and 1.29, respectively. Moreover, the cell count came to 8100 in assay [2] (setting [6]) and 7810 in assay [2] (setting [7]). In addition, in assay [3], the z-score was -0.605 (inactive).

As to `O=c1nc2ccccc2c2n1CC(CN1CCN(c3ccccc3)CC1)N2` (stereo unspecified), the remaining activity in assay [1] is 100% (inactive). For the same molecule, the fold change was 0.869 (inactive) in assay [2] (setting [4]) and 0.649 in assay [2] (setting [5]). For the same molecule, the cell count was 9300 in assay [2] (setting [6]) and 10700 in assay [2] (setting [7]). For the same molecule, the z-score in assay [3] is -0.605 (inactive).

For `O=C(NC1CCN(Cc2ccccc2)CC1)c1ccc(I)cc1`, the remaining activity in assay [1] was 113% (inactive). Further, the results for the fold change in assay [2] (setting [4]) and in assay [2] (setting [5]) were 0.862 (inactive) and 0.815, respectively. The cell count in assay [2] (setting [6]) came to 6720; in assay [2] (setting [7]), 7800. For the same molecule, the z-score in assay [3] is -0.755 (inactive).

Take `O=C(O)c1cc(Oc2ccc([N+](=O)[O-])cc2)cc(Oc2ccc([N+](=O)[O-])cc2)c1`: in assay [1], the remaining activity is 113% (inactive). In addition, the fold change in assay [2] (setting [4]) is 0.979 (inactive); in assay [2] (setting [5]) it was 0.988. Besides, the cell count in assay [2] (setting [6]) amounted to 8410; in assay [2] (setting [7]) it was 8600. Also, the z-score in assay [3] was 1.39 (inactive).

As for `CC1(C)Oc2ccc(C#N)cc2[C@H](N2CCCC2=O)[C@H]1O` (racemic), the remaining activity in assay [1] was 116% (inactive). The fold change in assay [2] (setting [4]) is 0.905 (inactive); in assay [2] (setting [5]) it was 1.25. Further, the cell count stood at 8970 in assay [2] (setting [6]) and 9900 in assay [2] (setting [7]). In assay [3], the z-score is 0.155 (inactive).

With `O=C(Nc1c(-c2cccs2)nc2ccccn12)c1ccc(Cl)cc1`, in assay [1], the remaining activity was 108% (inactive). In addition, the fold change was 0.889 (inactive) in assay [2] (setting [4]) and 0.893 in assay [2] (setting [5]). Moreover, the cell count was determined as 8490 in assay [2] (setting [6]) and 9560 in assay [2] (setting [7]). Further, the z-score in assay [3] was 1.35 (inactive).

For `Cc1cc(Cn2cnc3c2C[C@@H](C(=O)O)N(C(=O)C(c2ccccc2)c2ccccc2)C3)ccc1N(C)C`, in assay [1], the remaining activity is 122% (inactive). The fold change in assay [2] (setting [4]) is 0.877 (inactive); in assay [2] (setting [5]), 0.611. Moreover, the cell count in assay [2] (setting [6]) was 8880; in assay [2] (setting [7]), 10100. The z-score in assay [3] is 0.245 (inactive).

Consider `CC(=Nc1ccccc1N)c1c(C)cc(=O)n(O)c1O`, for which, in assay [1], the remaining activity is 117% (inactive). Also, the fold change is 1.16 (inactive) in assay [2] (setting [4]) and 0.955 in assay [2] (setting [5]). Besides, the cell count in assay [2] (setting [6]) is 3450; in assay [2] (setting [7]) it was 2970. In addition, the z-score in assay [3] is -0.105 (inactive).

Regarding `COc1ccc(-n2[nH]c3c4c(ncc3c2=O)CCCCC4)cc1`, the remaining activity in assay [1] was 115% (inactive). The fold change is 0.906 (inactive) in assay [2] (setting [4]) and 1.8 in assay [2] (setting [5]). Moreover, the cell count in assay [2] (setting [6]) is 8550; in assay [2] (setting [7]), 9440. Besides, in assay [3], the z-score was 2.12 (active).

Turning to `Cc1ccccc1N1CCN(S(=O)(=O)CC23CCC(C[C@@H]2NC(=O)[C@@H](N)CCS(C)(=O)=O)C3(C)C)CC1` (stereo partly specified), the remaining activity in assay [1] was 82.6% (inactive). The results for the fold change in assay [2] (setting [4]) and in assay [2] (setting [5]) were 0.868 (inactive) and 1.54, respectively. The figures for the cell count in assay [2] (setting [6]) and in assay [2] (setting [7]) were 7420 and 8540, respectively. Further, the z-score in assay [3] was -0.14 (inactive).

With `CCCC[P+](CCCC)(CCCC)Cc1ccc(NC(=O)[C@@H](Cc2ccc3ccccc3c2)NC(=NC2CCCCC2)NC2CCCCC2)cc1`, the remaining activity in assay [1] is 117% (inactive). Further, the fold change is 1.01 (inactive) in assay [2] (setting [4]) and 1.13 in assay [2] (setting [5]). In addition, the cell count in assay [2] (setting [6]) was 2940; in assay [2] (setting [7]), 2900. The z-score in assay [3] is -0.83 (inactive).

As to `COC(=O)[C@H](Cc1ccc([N+](=O)[O-])cc1)NC(=O)c1cccc2ccccc12`, the remaining activity in assay [1] is 101% (inactive). The fold change in assay [2] (setting [4]) was 0.968 (inactive); in assay [2] (setting [5]), 0.966. Further, the figures for the cell count in assay [2] (setting [6]) and in assay [2] (setting [7]) were 9700 and 10000, respectively. Also, the z-score in assay [3] was -0.13 (inactive).

As for `CCc1ccccc1OC[C@@H](O)CN[C@H]1CCCc2ccccc21`, the remaining activity in assay [1] was 106% (inactive). The results for the fold change in assay [2] (setting [4]) and in assay [2] (setting [5]) were 0.986 (inactive) and 0.799, respectively. Moreover, the cell count was found to be 4870 in assay [2] (setting [6]) and 4940 in assay [2] (setting [7]). Further, the z-score in assay [3] is -0.74 (inactive).

On to `COc1ccccc1N1CCN(CCCCN2C(=O)CCC2=O)CC1`, for which the remaining activity in assay [1] is 103% (inactive). Besides, the fold change in assay [2] (setting [4]) was 0.855 (inactive); in assay [2] (setting [5]), 0.698. For the same molecule, the cell count in assay [2] (setting [6]) was found to be 8300; in assay [2] (setting [7]), 9700. In assay [3], the z-score is -0.25 (inactive).

As for `O=C(O)COc1ccc(OCCNC[C@@H](O)COc2ccccc2)cc1`, in assay [1], the remaining activity was 89.3% (inactive). In addition, the fold change in assay [2] (setting [4]) is 0.984 (inactive); in assay [2] (setting [5]) it was 1.02. Further, the cell count in assay [2] (setting [6]) stood at 8850; in assay [2] (setting [7]), 8990. Also, the z-score in assay [3] was 0.955 (inactive).

On to `CNC(=O)Oc1ccc2c(c1)C1(C)CCN(C)C1N2C` (stereo unspecified), for which the remaining activity in assay [1] was 128% (inactive). The fold change in assay [2] (setting [4]) is 0.943 (inactive); in assay [2] (setting [5]), 1.32. For the same molecule, the cell count in assay [2] (setting [6]) turned out to be 9440; in assay [2] (setting [7]), 10000. In addition, the z-score in assay [3] was -1 (inactive).

With `CCOC(=O)C1=C(C)NC(c2ccccc2)=C(C(=O)OCc2ccc([N+](=O)[O-])cc2)C1C#Cc1ccccc1` (stereo unspecified), in assay [1], the remaining activity was 124% (inactive). Besides, the fold change was 0.924 (inactive) in assay [2] (setting [4]) and 0.543 in assay [2] (setting [5]). The cell count in assay [2] (setting [6]) came to 7910; in assay [2] (setting [7]) it was 8560. In addition, the z-score in assay [3] is 0.3 (inactive).

`O=c1oc(-c2ccc(C(F)(F)F)cc2)nn1Cc1cc(Cl)ccc1O`: the remaining activity in assay [1] is 93.9% (inactive). In addition, the fold change in assay [2] (setting [4]) is 1.02 (inactive); in assay [2] (setting [5]) it was 1.81. In addition, the figures for the cell count in assay [2] (setting [6]) and in assay [2] (setting [7]) were 6380 and 6280, respectively. In addition, the z-score in assay [3] is -0.655 (inactive).

As to `N#Cc1cc2[nH]c(=O)c(=O)[nH]c2cc1[N+](=O)[O-]`, in assay [1], the remaining activity was 113% (inactive). Further, the fold change in assay [2] (setting [4]) was 0.891 (inactive); in assay [2] (setting [5]), 1.62. The cell count in assay [2] (setting [6]) turned out to be 9010; in assay [2] (setting [7]) it was 10100. Besides, the z-score in assay [3] is 0.095 (inactive).

Turning to `O=C(/C=C/c1ccccc1)NC(NC(=S)Nc1cccc2cccnc12)C(Cl)(Cl)Cl` (stereo unspecified), the remaining activity in assay [1] is 124% (inactive). For the same molecule, the fold change in assay [2] (setting [4]) was 1.01 (inactive); in assay [2] (setting [5]), 1.71. Besides, the cell count in assay [2] (setting [6]) turned out to be 4630; in assay [2] (setting [7]) it was 4560. The z-score in assay [3] was -0.47 (inactive).

With `O=C(c1c(O)c2ccc(Cl)cc2[nH]c1=O)C1CC1`, the remaining activity in assay [1] is 118% (inactive). For the same molecule, the fold change in assay [2] (setting [4]) was 0.973 (inactive); in assay [2] (setting [5]) it was 1.04. In addition, the values for the cell count in assay [2] (setting [6]) and in assay [2] (setting [7]) were 8250 and 8480, respectively. In addition, in assay [3], the z-score was -0.025 (inactive).
